According to the supplement of paper PMC10849652:
Of roughly 7,900 targets only a part is listed; those with a hit were picked by preference. About 0.6% of all pairs of compound and target were hits.

What was measured:
Experiment in all cases: log2 fold change, soluble protein after heating vs DMSO (PISA); higher = thermal stabilisation; K562 cells, 10 uM, 30 min; active = over 0.2 and 3.5 SD of the protein, either way, in both replicates (recomputed)
[1] = compound: COC1=CC=C(C=C1)CN2C=CC3=C2C=C(C=C3)C(=O)NO
Summary of the method: (§1)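 Soluble protein was quantified by TMTpro 16plex LC-MS/MS after channel sums were equalised. It was obtained as the supernatant after 21,000xg for 90 min from pooled aliquots of K562 cells (2×10^6 cells/mL, 10 μM compound, 30 min) heated for 3 min across 48°C-58°C and extracted in PBS with 0.5% NP-40 at 4°C. Thermal stability values are relative to control samples and come from duplicates. They are given as log2 fold changes.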

[2] = compound: CON(C)C(=O)N1N=C(c2cc(F)ccc2F)S[C@@]1(CCCN)c1ccccc1 [filanesib]
Summary of the method: as §1

[3] = compound: CO[C@H]1C[C@@H]2CC[C@@H](C)[C@@](O)(O2)C(=O)C(=O)N2CCCC[C@H]2C(=O)O[C@H]([C@H](C)C[C@@H]2CC[C@H](n3cnnn3)[C@H](OC)C2)CC(=O)[C@H](C)/C=C(\C)[C@@H](O)[C@@H](OC)C(=O)[C@H](C)C[C@H](C)/C=C/C=C/C=C/1C [zotarolimus]
Summary of the method: as §1

[4] = compound: COc1cc(C(=O)O)ccc1NC(=O)[C@@H]1N[C@@H](CC(C)(C)C)[C@](C#N)(c2ccc(Cl)cc2F)[C@H]1c1cccc(Cl)c1F [idasanutlin]
Summary of the method: as §1

[5] = compound: COc1cc(Nc2ncc3c(n2)-c2ccc(Cl)cc2C(c2c(F)cccc2OC)=NC3)ccc1C(=O)O [alisertib]
Summary of the method: as §1

[6] = compound: COc1cc2nc(-c3cc(F)ccc3O)nc(N[C@@H]3CNC[C@H]3C(C)(C)O)c2cc1OC
Summary of the method: as §1

[7] = compound: COc1cc2ncnc(Nc3ccc(F)c(Cl)c3)c2cc1OCCCN1CCOCC1 [gefitinib]
Summary of the method: as §1

[8] = compound: COc1cccc2cc(-c3nc([C@H]4CC[C@H](C(=O)O)CC4)n4ncnc(N)c34)[nH]c12
Summary of the method: as §1

[9] = compound: CS(=O)(=O)CCNCc1ccc(-c2ccc3ncnc(Nc4ccc(OCc5cccc(F)c5)c(Cl)c4)c3c2)o1 [lapatinib]
Summary of the method: as §1

[10] = compound: CS(=O)(=O)N1CCN(Cc2cc3nc(-c4cccc5[nH]ncc45)nc(N4CCOCC4)c3s2)CC1 [pictilisib]
Summary of the method: as §1

Measured: log2 fold change

MIEF1 (UniProt L0R8F8)
inactive: [1] 0.104 | [2] -0.072 | [3] 0.023 | [4] -0.063 | [5] -0.084 | [6] -0.148 | [7] -0.005 | [8] 0 | [9] 0.135 | [10] 0.033

LRBA (UniProt P50851)
inactive: [1] -0.004 | [2] -0.06 | [3] 0.002 | [4] -0.113 | [5] -0.017 | [6] 0.029 | [7] -0.008 | [8] 0.031 | [9] 0.009 | [10] -0.015

KNTC1 (UniProt P50748)
Chain of UniProt P50748 (P50748 whole entry, looked up): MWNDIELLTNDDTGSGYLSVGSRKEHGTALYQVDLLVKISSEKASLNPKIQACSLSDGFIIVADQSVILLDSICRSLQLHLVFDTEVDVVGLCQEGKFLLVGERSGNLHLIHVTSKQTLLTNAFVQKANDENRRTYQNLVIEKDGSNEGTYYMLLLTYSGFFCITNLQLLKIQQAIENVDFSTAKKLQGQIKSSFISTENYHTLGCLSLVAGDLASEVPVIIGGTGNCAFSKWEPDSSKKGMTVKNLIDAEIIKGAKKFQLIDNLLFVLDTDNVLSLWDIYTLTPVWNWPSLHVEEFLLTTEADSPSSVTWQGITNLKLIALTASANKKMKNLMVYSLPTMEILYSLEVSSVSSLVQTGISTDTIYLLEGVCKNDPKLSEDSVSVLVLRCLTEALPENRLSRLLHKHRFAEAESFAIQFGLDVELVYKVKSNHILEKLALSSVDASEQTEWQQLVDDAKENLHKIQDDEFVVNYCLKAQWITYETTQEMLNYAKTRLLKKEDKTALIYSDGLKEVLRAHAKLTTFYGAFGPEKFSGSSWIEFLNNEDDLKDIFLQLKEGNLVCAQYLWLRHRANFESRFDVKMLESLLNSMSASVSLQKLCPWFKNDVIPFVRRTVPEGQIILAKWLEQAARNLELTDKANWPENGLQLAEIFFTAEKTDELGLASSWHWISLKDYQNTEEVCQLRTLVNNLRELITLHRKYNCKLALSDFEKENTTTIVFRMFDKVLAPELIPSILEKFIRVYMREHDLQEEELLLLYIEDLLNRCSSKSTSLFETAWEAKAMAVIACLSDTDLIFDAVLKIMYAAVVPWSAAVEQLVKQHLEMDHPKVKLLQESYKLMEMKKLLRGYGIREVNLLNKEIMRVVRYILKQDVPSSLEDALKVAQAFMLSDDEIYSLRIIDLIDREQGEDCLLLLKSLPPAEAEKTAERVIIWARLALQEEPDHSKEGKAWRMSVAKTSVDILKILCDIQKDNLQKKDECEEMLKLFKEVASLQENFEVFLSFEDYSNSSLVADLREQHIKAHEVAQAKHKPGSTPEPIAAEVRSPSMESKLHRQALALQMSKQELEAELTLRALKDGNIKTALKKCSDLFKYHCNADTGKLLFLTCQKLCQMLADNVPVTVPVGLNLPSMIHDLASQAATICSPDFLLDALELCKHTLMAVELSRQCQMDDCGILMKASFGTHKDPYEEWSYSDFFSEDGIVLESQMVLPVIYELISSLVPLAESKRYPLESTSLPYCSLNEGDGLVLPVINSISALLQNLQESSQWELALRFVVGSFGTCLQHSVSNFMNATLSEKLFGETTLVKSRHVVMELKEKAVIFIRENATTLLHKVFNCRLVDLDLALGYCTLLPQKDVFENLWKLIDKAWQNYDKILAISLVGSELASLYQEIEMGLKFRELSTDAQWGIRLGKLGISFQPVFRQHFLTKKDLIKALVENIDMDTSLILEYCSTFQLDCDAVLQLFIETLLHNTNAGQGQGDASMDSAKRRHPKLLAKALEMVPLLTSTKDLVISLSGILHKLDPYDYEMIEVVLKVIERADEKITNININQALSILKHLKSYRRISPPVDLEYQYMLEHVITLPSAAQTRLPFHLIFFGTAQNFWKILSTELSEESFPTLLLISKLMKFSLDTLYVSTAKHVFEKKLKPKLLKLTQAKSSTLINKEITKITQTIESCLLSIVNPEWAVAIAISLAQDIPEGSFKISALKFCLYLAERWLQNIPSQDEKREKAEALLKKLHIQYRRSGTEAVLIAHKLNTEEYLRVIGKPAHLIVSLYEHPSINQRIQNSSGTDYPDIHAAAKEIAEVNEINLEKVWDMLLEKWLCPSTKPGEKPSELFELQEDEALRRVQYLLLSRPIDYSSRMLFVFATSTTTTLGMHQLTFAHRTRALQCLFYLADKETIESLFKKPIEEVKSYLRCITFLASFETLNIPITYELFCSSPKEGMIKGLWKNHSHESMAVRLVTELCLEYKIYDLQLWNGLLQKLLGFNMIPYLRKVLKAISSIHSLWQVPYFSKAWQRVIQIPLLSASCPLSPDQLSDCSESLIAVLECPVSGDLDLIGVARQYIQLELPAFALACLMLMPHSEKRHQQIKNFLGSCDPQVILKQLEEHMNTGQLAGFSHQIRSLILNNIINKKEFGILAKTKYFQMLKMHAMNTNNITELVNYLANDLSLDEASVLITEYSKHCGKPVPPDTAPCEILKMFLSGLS
inactive: [1] 0.03 | [2] -0.008 | [3] 0 | [4] -0.082 | [5] -0.035 | [6] 0.036 | [7] 0.175 | [8] -0.037 | [9] 0.008 | [10] 0.007

MAPKAPK2 (UniProt P49137)
inactive: [1] 0.066 | [2] -0.06 | [3] -0.012 | [4] -0.054 | [5] -0.03 | [6] 0.118 | [7] 0.11 | [8] 0.01 | [9] -0.025 | [10] 0.023

MAP2K7 isoform 4 (UniProt O14733)
inactive: [1] -0.018 | [2] -0.029 | [3] -0.042 | [4] -0.003 | [5] -0.029 | [6] 0.019 | [7] -0.027 | [8] 0.048 | [9] -0.016 | [10] 0.137

MDC1 (UniProt Q14676)
inactive: [1] -0.055 | [2] 0.223 | [3] 0.005 | [4] 0.283 | [5] -0.028 | [6] -0.01 | [7] 0.032 | [8] -0.045 | [9] 0.077 | [10] 0.08

ILF3 (UniProt Q12906)
inactive: [1] 0.033 | [2] 0.156 | [5] -0.203 | [7] -0.13 | [8] 0.045

ITGA2B (UniProt P08514)
Chain of UniProt P08514 (P08514 whole entry, looked up): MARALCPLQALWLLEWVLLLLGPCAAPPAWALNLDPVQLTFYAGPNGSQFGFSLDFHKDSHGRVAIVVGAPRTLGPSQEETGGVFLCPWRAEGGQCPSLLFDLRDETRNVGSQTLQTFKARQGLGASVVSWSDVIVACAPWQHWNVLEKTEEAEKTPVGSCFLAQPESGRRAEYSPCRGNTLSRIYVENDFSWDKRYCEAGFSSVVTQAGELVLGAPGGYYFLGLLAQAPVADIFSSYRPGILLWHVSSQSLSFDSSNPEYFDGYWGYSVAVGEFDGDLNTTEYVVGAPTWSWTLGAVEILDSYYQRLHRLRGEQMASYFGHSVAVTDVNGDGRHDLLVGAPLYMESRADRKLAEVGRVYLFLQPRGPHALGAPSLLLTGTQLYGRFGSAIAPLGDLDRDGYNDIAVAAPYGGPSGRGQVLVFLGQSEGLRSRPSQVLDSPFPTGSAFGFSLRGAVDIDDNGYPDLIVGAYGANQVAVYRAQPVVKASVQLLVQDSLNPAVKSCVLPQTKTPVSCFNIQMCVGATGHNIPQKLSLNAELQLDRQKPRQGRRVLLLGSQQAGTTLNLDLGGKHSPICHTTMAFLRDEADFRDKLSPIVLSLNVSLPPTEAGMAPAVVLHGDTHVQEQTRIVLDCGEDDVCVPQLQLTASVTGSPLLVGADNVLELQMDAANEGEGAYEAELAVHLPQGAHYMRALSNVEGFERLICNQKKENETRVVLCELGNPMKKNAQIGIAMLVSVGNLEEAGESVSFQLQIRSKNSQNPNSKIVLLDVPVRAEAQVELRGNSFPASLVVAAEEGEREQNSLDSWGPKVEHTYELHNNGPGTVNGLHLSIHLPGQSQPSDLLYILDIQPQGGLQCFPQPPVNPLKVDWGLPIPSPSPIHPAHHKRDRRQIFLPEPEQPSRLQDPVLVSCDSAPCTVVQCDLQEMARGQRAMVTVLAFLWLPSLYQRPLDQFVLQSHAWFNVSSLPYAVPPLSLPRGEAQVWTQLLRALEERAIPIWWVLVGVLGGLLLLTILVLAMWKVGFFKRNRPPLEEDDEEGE
inactive: [1] 0.004 | [2] 0.086 | [3] -0.065 | [4] 0.138 | [6] 0.074 | [7] -0.086 | [9] 0.033
active: [10] -0.589

MARK2 (UniProt E9PC69)
inactive: [1] -0.028 | [2] 0.128 | [3] 0.122 | [4] 0.106 | [7] -0.025 | [9] 0.085
active: [6] -0.765

LGALS8 isoform 2 (UniProt O00214)
inactive: [1] 0.202 | [2] 0.264 | [3] 0.053 | [4] 0.182 | [5] -0.021 | [8] -0.278 | [10] -0.183

MED22 (UniProt Q15528)
inactive: [1] -0.03 | [2] -0.008 | [3] 0.047 | [4] -0.023 | [5] 0.019 | [7] 0.017 | [8] -0.171

IMMT isoform 2 (UniProt Q16891)
inactive: [1] 0.006 | [2] -0.101 | [3] -0.045 | [4] 0.04 | [5] -0.088 | [6] -0.25 | [7] -0.006 | [8] 0.017 | [9] -0.151 | [10] -0.238

MED12 isoform 2 (UniProt Q93074)
inactive: [1] 0.093 | [2] 0.256 | [4] 0.103 | [5] 0.214 | [6] -0.09 | [7] 0.024 | [8] 0.007 | [9] 0.028 | [10] -0.113

KDELR2 (UniProt P33947)
inactive: [1] -0.155 | [2] -0.105 | [3] 0.035 | [4] -0.162 | [5] -0.014 | [6] -0.136 | [7] -0.064 | [8] 0.048 | [9] -0.127 | [10] -0.013

MED7 (UniProt O43513)
Chain of UniProt O43513 (O43513 whole entry, looked up): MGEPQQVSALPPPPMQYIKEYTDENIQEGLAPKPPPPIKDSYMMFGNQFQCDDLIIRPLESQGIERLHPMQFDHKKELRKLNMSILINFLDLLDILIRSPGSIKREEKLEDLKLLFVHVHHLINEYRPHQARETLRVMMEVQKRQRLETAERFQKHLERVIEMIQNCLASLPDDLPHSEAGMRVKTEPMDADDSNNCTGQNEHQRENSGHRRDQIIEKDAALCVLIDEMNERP
inactive: [1] -0.021 | [2] -0.01 | [3] 0.07 | [4] -0.159 | [6] -0.049 | [7] -0.022 | [9] -0.116

LBR (UniProt Q14739)
Chain of UniProt Q14739 (Q14739 whole entry, looked up): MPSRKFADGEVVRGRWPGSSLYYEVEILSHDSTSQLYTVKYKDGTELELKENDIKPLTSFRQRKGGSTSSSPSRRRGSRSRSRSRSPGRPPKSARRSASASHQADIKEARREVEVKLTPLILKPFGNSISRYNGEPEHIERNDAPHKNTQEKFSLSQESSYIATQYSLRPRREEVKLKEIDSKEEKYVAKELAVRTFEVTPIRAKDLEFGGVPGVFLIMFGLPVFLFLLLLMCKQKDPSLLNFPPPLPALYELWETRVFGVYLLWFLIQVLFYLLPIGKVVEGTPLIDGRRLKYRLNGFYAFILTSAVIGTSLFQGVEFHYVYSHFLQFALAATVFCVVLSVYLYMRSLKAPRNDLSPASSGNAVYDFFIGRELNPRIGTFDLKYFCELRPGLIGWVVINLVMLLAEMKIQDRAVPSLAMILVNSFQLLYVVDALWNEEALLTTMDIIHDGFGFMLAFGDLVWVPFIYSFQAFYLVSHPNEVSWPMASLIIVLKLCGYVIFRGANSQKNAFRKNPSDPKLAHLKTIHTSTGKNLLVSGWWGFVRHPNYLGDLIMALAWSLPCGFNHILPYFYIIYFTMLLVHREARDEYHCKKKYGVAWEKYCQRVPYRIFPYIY
inactive: [1] -0.075 | [2] -0.065 | [3] -0.008 | [4] -0.196 | [5] -0.019 | [6] 0.079 | [7] 0.034 | [8] 0 | [9] -0.081 | [10] -0.191

MASTL (UniProt Q96GX5)
inactive: [1] 0.147 | [2] -0.09 | [3] 0.088 | [4] 0.072 | [5] -0.09 | [7] -0.107 | [8] -0.155

MAP4K2 (UniProt Q12851)
inactive: [1] 0.02 | [2] -0.143 | [3] -0.083 | [6] 0.426 | [7] 0.034 | [9] -0.011

MAP3K20 (UniProt Q9NYL2)
inactive: [1] 0.04 | [2] 0.075 | [3] 0.033 | [4] 0.064 | [6] 0.048 | [7] -0.042 | [8] -0.059 | [9] 0 | [10] -0.02

INTS5 (UniProt Q6P9B9)
inactive: [1] -0.02 | [2] -0.055 | [4] 0.045 | [5] -0.019 | [6] -0.111 | [7] -0.017 | [8] -0.004 | [9] 0.13

LTO1 (UniProt Q8WV07)
Chain of UniProt Q8WV07 (Q8WV07 whole entry, looked up): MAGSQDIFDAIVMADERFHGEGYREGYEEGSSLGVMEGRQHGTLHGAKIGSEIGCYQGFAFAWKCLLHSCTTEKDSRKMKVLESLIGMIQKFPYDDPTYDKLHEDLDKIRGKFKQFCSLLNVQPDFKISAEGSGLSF
inactive: [1] -0.06 | [2] -0.06 | [3] 0.062 | [4] -0.093 | [5] 0.118 | [6] 0.036 | [7] 0.017 | [8] -0.001 | [9] -0.016 | [10] 0.038

IGFBP3 isoform 2 (UniProt P17936)
active: [3] -1.02
inactive: [1] 0.176 | [2] -0.272 | [4] 0.535 | [6] -0.103 | [9] 0.085 | [10] -0.085

MELK (UniProt Q14680)
Chain of UniProt Q14680 (Q14680 whole entry, looked up): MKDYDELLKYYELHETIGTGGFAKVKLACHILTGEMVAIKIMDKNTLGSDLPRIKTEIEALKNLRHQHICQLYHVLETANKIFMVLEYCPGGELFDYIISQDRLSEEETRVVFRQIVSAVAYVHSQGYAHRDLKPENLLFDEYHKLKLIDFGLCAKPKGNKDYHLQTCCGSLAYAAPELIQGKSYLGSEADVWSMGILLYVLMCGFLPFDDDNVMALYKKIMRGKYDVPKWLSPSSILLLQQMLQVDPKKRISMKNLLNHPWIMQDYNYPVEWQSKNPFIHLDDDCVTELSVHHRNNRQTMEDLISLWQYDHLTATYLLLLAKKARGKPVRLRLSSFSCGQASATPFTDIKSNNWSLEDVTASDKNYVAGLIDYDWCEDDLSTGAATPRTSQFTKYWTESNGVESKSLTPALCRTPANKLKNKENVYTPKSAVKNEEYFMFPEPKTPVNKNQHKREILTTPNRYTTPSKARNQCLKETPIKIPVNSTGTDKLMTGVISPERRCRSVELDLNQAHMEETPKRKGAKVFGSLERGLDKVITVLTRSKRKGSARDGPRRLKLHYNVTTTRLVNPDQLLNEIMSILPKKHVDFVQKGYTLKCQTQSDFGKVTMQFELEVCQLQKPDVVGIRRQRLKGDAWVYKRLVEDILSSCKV
active: [6] -3.59
inactive: [1] 0.072 | [2] -0.116 | [3] -0.019 | [4] 0.061 | [7] 0.253 | [9] -0.006 | [10] -0.079

JAK3 (UniProt P52333)
inactive: [1] -0.216 | [2] -0.019 | [3] 0.018 | [5] 0.052 | [6] -0.083 | [7] -0.047 | [8] -0.02 | [9] 0.01 | [10] -0.056

MAP1LC3B2 (UniProt A6NCE7)
inactive: [1] -0.026 | [2] -0.062 | [3] 0.011 | [4] -0.022 | [5] -0.004 | [6] -0.032 | [7] -0.003 | [8] -0.035 | [9] -0.011 | [10] -0.004

MAPK9 (UniProt P45984)
inactive: [1] -0.004 | [2] -0.01 | [3] -0.022 | [4] -0.062 | [5] -0.072 | [6] 0.043 | [7] 0.009 | [8] 0.001 | [9] -0.039 | [10] 0.075

LUM (UniProt P51884)
inactive: [1] -0.151 | [2] 0.169 | [3] 0 | [4] -0.023 | [6] -0.216 | [7] 0.087 | [9] 0.067

MFSD8 (UniProt Q8NHS3)
inactive: [1] -0.236 | [3] -0.062 | [4] -0.019 | [5] 0.059 | [6] -0.07 | [8] 0.054 | [9] 0.025 | [10] 0.079

MBLAC1 (UniProt A4D2B0)
inactive: [1] 0.11 | [3] 0.008 | [4] 0.056 | [5] -0.161 | [6] -0.064 | [8] 0.086 | [9] 0.01 | [10] 0.043

MCM10 (UniProt Q7L590)
inactive: [1] 0.303 | [2] -0.192 | [5] -0.097 | [6] -0.103 | [7] -0.014 | [8] 0.1 | [9] 0.204 | [10] -0.118

KIF3B (UniProt O15066)
inactive: [1] -0.071 | [2] 0.04 | [3] 0.027 | [4] -0.252 | [5] -0.071 | [6] 0.164 | [8] 0.04 | [9] 0.035 | [10] -0.161

LRFN1 (UniProt Q9P244)
inactive: [1] -0.054 | [2] 0.151 | [3] 0.031 | [6] 0.025 | [9] -0.048

MAP4K4 isoform 3 (UniProt O95819)
inactive: [1] -0.021 | [2] 0.032 | [3] 0.021 | [4] 0.093 | [6] -0.05 | [7] 0.01 | [8] 0.02 | [9] -0.021 | [10] -0.153

KCNK5 (UniProt O95279)
inactive: [1] 0.059 | [2] -0.117 | [3] -0.044 | [5] -0.408 | [6] -0.541 | [8] 0.193 | [9] -0.227 | [10] -0.007

MAP3K20 isoform 2 (UniProt Q9NYL2)
inactive: [1] 0.044 | [2] 0.068 | [4] 0.407 | [6] 0.036 | [7] -0.003 | [8] -0.242 | [9] -0.121
